IL-1B inflam inh – blocks inflammasome-driven IL-1 beta release; THP-1 LPS/ATP IL-1B secretion, AlphaLISA, 16 h; hits give low values; activity change, % at 57.5 µM; 360,000 compounds, 4.7% hits; in the data active = activity change below about -50%; inconclusive = mostly about -30% to -49%
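THP-1 cells pretreated 1 hr with compounds (up to 57.5 uM final), then stimulated with LPS (250 ng/mL final) plus ATP (1.25 mM final); secreted IL-1B measured by AlphaLISA after 16 hr, decreased signal indicating inhibition.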
DT40 TDP1 no CPT – qHTS for Inhibitors of human tyrosyl-DNA phosphodiesterase 1 (TDP1): qHTS in cells in absence of CPT | DT40 Tdp1-/- hTDP1 cells, no CPT, ATP luminescence, 48 h | Potency, µM (highest dose often 46.2 µM), for inactives: at the top dose activity change, negative = growth inhibition, most hits filed as inhibitors | 420,000 compounds, 15% hits | AID 686978, 2013; also: potency is read from the fitted curve at half-maximal effect; nearly all actives have a fitted effect of over 55% in size
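Luminescent ATP content (CellTiter-Glo) served as the growth readout. Knockout chicken DT40 cells expressing human TDP1 were exposed to compounds without camptothecin for a minimum 48 hr at 37 °C.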
LDHA block – LDHA (human) enzyme inhibition. purified LDHA, NADH/diaphorase-resazurin fluorescence; hits give low values. 480,000 compounds, 0.15% hits. P00338. activity change, % (values are at about 110 or 230 µM). AID 1347041; in the data active = activity change below about -30%; inconclusive = mostly about -25% to -30%;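 also: plate controls were DMSO wells for no effect and wells without enzyme for full effect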
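Resorufin fluorescence (ex540/em590), read at 0 and 20 min after diaphorase/resazurin addition, reports the NADH left after a 5 min room-temperature reaction of 2 nM human LDH5 with 0.06 mM NADH and 0.2 mM pyruvate.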
Gal4-VP16 FLuc – Gal4-VP16 reporter inhibition counter-screen. AID 2546. Potency, µM (series often up to 53.6 µM), for inactives: top-dose activity, negative = inhibition, actives largely listed as inhibitors. Drosophila S2 Gal4-VP16 UAS-luciferase, luminescence, 20 h. 310,000 compounds, 3.5% hits;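 also: Gal4-VP16 expression switched on by copper sulfate through the metallothionein promoter; potency is read from the fitted curve at half-maximal effect; nearly all actives have a fitted effect of over 50% in size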
DT40 TDP1 CPT – growth inhibition of DT40 Tdp1-/-;hTDP1 cells with camptothecin (screen for TDP1 inhibitors); chicken DT40 Tdp1-/-;hTDP1 cells + 20 nM CPT, ATP luminescence, 48 h; Potency, µM (top dose mostly 46.2 µM), inactives show top-dose activity change, negative = growth inhibition, most hits filed as inhibitors; 420,000 compounds, 12% hits; AID 686979; also: potency is read from the fitted curve at half-maximal effect; nearly all actives have a fitted effect of over 55% in size
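Cell growth measured by CellTiter-Glo luminescence after a minimum 48 h, 37 C compound exposure with 20 nM CPT in Tdp1-knockout DT40 cells stably expressing hTDP1, seeded 400/well; qHTS titration format.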
RORg inh – ROR gamma (mouse) transcription inhibition; P51450; Drosophila S2 Gal4-RORgamma UAS-luciferase reporter, 20 h; Potency, µM (titrated, usually from 53.6 µM), for inactives: top-dose activity change, negative = inhibition, hits mostly inhibitors; 310,000 compounds, 5.4% hits; also: potency is read from the fitted curve at half-maximal effect; nearly all actives have a fitted effect of over 60% in size
Target sequence (P51450 whole entry, looked up, the tested form may be a part): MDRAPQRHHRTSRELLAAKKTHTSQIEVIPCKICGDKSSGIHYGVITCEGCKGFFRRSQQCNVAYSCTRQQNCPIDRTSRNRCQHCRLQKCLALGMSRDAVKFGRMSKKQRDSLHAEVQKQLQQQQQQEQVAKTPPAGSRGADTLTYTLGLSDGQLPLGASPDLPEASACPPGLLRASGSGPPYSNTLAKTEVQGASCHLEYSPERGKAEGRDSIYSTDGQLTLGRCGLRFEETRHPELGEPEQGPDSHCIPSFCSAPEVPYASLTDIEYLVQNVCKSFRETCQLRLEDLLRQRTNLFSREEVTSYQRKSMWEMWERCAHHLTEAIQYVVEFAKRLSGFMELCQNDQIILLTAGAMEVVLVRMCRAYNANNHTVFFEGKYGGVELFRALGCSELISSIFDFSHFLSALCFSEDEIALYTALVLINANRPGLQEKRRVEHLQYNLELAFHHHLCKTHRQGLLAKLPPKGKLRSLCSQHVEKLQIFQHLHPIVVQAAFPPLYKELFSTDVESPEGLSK
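Drosophila S2 cells stably expressing Gal4-DBD/mouse RORγ fusion under metallothionein promoter plus UAS-luciferase; compound 1 h, then 700 uM CuSO4 induction for 20 h at ambient temperature; inhibition read as reduced luminescence.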
* = called active by the depositor; i = inactive; ? = inconclusive; . = no result given; ! = repeats disagree; [ ] = another dose, or the depositor's remark. Shown are actives, neighbours in structure and some others; about 18% of the full set was active somewhere. Unless noted, calls follow the shape of the dose curve; as a rule, active = well fitted curve in the direction sought with a large enough effect; inconclusive = small, poorly fitted or top-dose-only effect, or another doubt; inactive = no such curve, though single readings can be large; an effect the other way counts as inactive or inconclusive. Unless noted, % is scaled to controls: 0 for no effect and ±100 for the full control effect.

SMILES	IL-1B inflam inh	DT40 TDP1 no CPT	LDHA block	Gal4-VP16 FLuc	DT40 TDP1 CPT	RORg inh
CCC(=O)N1Cc2cc(C(=O)Nc3nccs3)nc(-c3cccc(-c4ccccc4OC)c3)c2[C@H]1CCO	?	16µM*	-1	.	?	.
CC(=O)N1c2ccc(S(=O)(=O)N3CCC(C(=O)NC4CCCCC4)CC3)cc2CC1C (stereo unspecified)	70	10%	-7	-9%	-16%	2%
COc1cccc2c1OC1(C)CC2NC(=O)N1c1cccc(C(=O)N2CCN(c3ccccc3)CC2)c1 (stereo unspecified)	0	?	-1	-8%[10 µM]	?	19%
Cc1c(O)ccc2c(COC(=O)Cc3n[nH]c(=O)c4ccccc34)cc(=O)oc12	.	.	13	.	.	.
CN(CC(=O)Nc1ccc(Cl)c(C(F)(F)F)c1)C(=O)c1cccs1	?	16µM*	-5	.	?	.
O=C(NC1CCCC1)c1cc(-c2ccccn2)nc2c(Cl)cccc12	.	.	1	.	.	.
Fc1ccccc1-c1n[nH]c(=S)n1CC1CCCO1 (stereo unspecified)	4	-3%	-2	-11%	3%	11µM*
CC1CCC/C(=C(\C#N)C(N)=S)C1 (stereo unspecified)	.	.	1	.	.	.
COc1ccc(-n2nc(C(=O)NCCc3ccc(Cl)cc3)c3c4ccccc4n(C)c3c2=O)cc1	.	10µM*	-4	.	8.2µM*	.
CC1(C(=O)Nc2ccc3c(c2)OCO3)CCN1Cc1cccc2c1OCO2 (stereo unspecified)	-19	?	5	.	?	.
Cc1ccc(-c2ccc(OC(=O)c3ccccc3)c(C)c2)cc1	.	.	0	.	.	.
CCOc1cc(/C=C2\N=C(SC(C)C(N)=O)N(c3ccc(OC(F)F)cc3)C2=O)ccc1O (stereo unspecified)	-12	10µM*	1	?	?	0%
COc1cc(-c2c(-c3ccc4c(c3)OCO4)noc2-c2ccsc2)ccc1F	-17	?	-8	1%	?	17%
O=C(c1cnn2c(C(F)F)cc(-c3ccccc3)nc12)N1CCCCC1c1cccnc1 (stereo unspecified)	-8	?	-4	-2%	15µM*	31%
CC(=O)c1ccccc1OCCCOc1cccc2cccnc12	15	23µM*	0	.	23µM*	.
CCC1CCCCN1S(=O)(=O)c1cc(-c2csc(C)n2)ccc1C (stereo unspecified)	.	.	-3	.	.	.
COc1ccc(NC(=O)c2ccc(COCC(F)(F)F)cc2)cc1OC	0	?	-3	-1%	2%	35%
CCN(CC1COc2ccccc2O1)C(=S)NC1CC2CCC1C2 (stereo unspecified)	35	-3%	-9	?	-5%	8.9µM*
Cc1ccc(C(=O)NN2C(=O)c3ccc(S(=O)(=O)c4ccc(C(=O)O)cc4)cc3C2=O)cc1	16	?	-1	4%	18µM*	-21%
COc1ccc(C(=O)Oc2ccc(C3NC(=O)c4c(sc5c4CCN(C)C5)N3)cc2OC)cc1 (stereo unspecified)	.	16µM*	6	.	?	.
CCN(c1ccccc1)S(=O)(=O)c1ccc(Cl)c(NC(=O)COC(=O)C2CC2C)c1 (stereo unspecified)	-8	-12%	-2	-7%	6%	-11%
CCN(CC)S(=O)(=O)c1ccc(Nc2ccc(-c3ccc4c(c3)OCCO4)nn2)cc1	-1	?	-3	-18%	5.2µM*	-45%
Cc1ccc(S(=O)(=O)N2[C@@H](c3cccc(Cl)c3)C(C(=O)OC(C)(C)C)=CC[C@H]2c2cccc(Cl)c2)cc1	6	12µM*	-10	.	9.2µM*	.
O=C(NCC1CN(Cc2ccccc2)CCO1)C1CCCC1 (stereo unspecified)	.	.	10	.	.	.
CCN(CC)S(=O)(=O)c1ccc2nc(NC(=O)c3ccccc3OC)sc2c1	.	5.2µM*	3	.	?	.
CC(=O)c1sc2nsc(SCCN3CCCC3)c2c1N	-93*	?	-5	-11%	26µM*	-45%
O=C(COc1ccccc1)Nc1nccs1	-3	-6%	-7	?	-2%	13µM*
CNC(=S)N(Cc1ccc(OC)cc1)Cc1cc2cc(C)ccc2[nH]c1=O	8	-3%	-6	-3%	6%	4%

From PubChem
